# Whole data set: some 81,000 sequences, median “one-hybrid fitness for binding NBS DNA” near -0.1, cut for the highest 2% near 0.36. The entries come from a sample that favours the highest values as a whole.
# B1: Caulobacter ParB omega fusion; a variant is named by its letters at X, in order, B8GW30 (parent)
# chain: MESVVVGEPGMSEGRRGLGRGLSALLGEVDAAPAQAPGEQLGGSREAPIEILQRNPDQPRRTFREEDLEDLSNSIREKGVLQPILVRPSPDTAGEYQIVAGERAWRAAQRAGLKTVPIMVRELDDLAVLEIGIIENVQRADLNVLEEALSYKVLMEKFERTQENIAQTIGKSXSHVANXMRLLXLPDEVQSYLVSGELTAXHARAIAAAADPVALAKQIIEGGLSVRETEALARKAPNLSAGKSKGGRPPRVKDTDTQALESDLSSVLGLDVSIDHRGSTGTLTITYATLEQLDDLCNRLTRGI
# Variants of: B1
# Assay: one-hybrid fitness for binding NBS DNA (the Noc-binding site; scaled: cognate 1, non-cognate 0); higher = stronger binding
# Conditions: with NBS DNA site
# Summary of the method: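 The reporter was HIS3, with the binding site 19 bp from the promoter, in E. coli USO used for bacterial one-hybrid selection of Caulobacter ParB libraries with four specificity codons randomised. Growth was on M9 lacking histidine, with 0.1 mM IPTG and 5 mM 3-AT, for 48 hours at 37°C. Illumina sequencing covered plasmids before and after selection; three replicate libraries were pooled and variants with under 10 reads dropped. A fitness score is the log change in variant-to-wild-type read ratio, rescaled to the cognate and non-cognate references.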
row,Variant,one-hybrid fitness for binding NBS DNA
1,WTQT,≤ 0.2
2,RKML,≤ 0.2
3,FQSI,≤ 0.2
4,MFAL,≤ 0.2
5,SWRR,≤ 0.2
6,QHDY,≤ 0.2
7,QHYY,≤ 0.2
8,QSYY,≤ 0.2
9,QSRY,0.505
10,QSDY,≤ 0.2
11,QHRY,0.488
12,YIRY,≤ 0.2
13,KRNT,0.617
14,DRDT,≤ 0.2
15,KCNT,0.207
16,KRDT,0.421
17,NRNT,≤ 0.2
18,NRDT,≤ 0.2
19,MDAV,≤ 0.2
20,TRPC,≤ 0.2
21,QMTH,≤ 0.2
22,QKTS,0.475
23,QKTN,≤ 0.2
24,QCTS,0.458
25,QHTP,≤ 0.2

row,Variant,one-hybrid fitness for binding NBS DNA
1,QMTS,0.403
2,QKTD,≤ 0.2
3,QHTS,0.372
4,QMTD,≤ 0.2
5,QPTS,≤ 0.2
6,QHTN,≤ 0.2
7,QSTS,0.364
8,IAMY,≤ 0.2
9,QCIF,≤ 0.2
10,PRQG,≤ 0.2
11,VKPT,≤ 0.2
12,YCVL,≤ 0.2
13,DHNQ,≤ 0.2
14,SNYG,≤ 0.2
15,PCIT,≤ 0.2
16,NGMR,≤ 0.2
17,RLHW,≤ 0.2
18,LRLN,≤ 0.2
19,RGQR,≤ 0.2
20,QHWR,0.363
21,QHRR,0.989
22,QHPR,0.248
23,QHHR,0.571
24,QHYR,0.471
25,QHHN,≤ 0.2

row,Variant,one-hybrid fitness for binding NBS DNA
1,QHHQ,≤ 0.2
2,QHRN,0.334
3,QHGR,0.546
4,QHGN,≤ 0.2
5,QHIR,0.352
6,QHGD,≤ 0.2
7,IYTG,≤ 0.2
8,QEPT,≤ 0.2
9,QKVW,≤ 0.2
10,HKNP,≤ 0.2
11,NTTN,≤ 0.2
12,VWNG,≤ 0.2
13,CAIM,≤ 0.2
14,PVVW,≤ 0.2
15,YKVT,≤ 0.2
16,VSTT,≤ 0.2
17,QLTP,≤ 0.2
18,QSTN,≤ 0.2
19,QCTT,0.486
20,QLTT,0.393
21,QMTT,0.463
22,QLTS,0.307
23,QSTT,0.403
24,QSTH,≤ 0.2
25,QPTT,≤ 0.2

row,Variant,one-hybrid fitness for binding NBS DNA
1,QMTL,≤ 0.2
2,QITT,0.314
3,QMTQ,≤ 0.2
4,LYGT,≤ 0.2
5,ACDR,≤ 0.2
6,DHGS,≤ 0.2
7,GRAP,≤ 0.2
8,MVHG,≤ 0.2
9,SQHN,≤ 0.2
10,QKTM,≤ 0.2
11,QTTG,≤ 0.2
12,QKTP,≤ 0.2
13,QKTT,0.56
14,QATT,0.379
15,DRTT,≤ 0.2
16,QATD,≤ 0.2
17,QNTT,≤ 0.2
18,QTTT,0.603
19,QATH,≤ 0.2
20,QRTT,0.759
21,QTTY,0.301
22,ERNT,≤ 0.2
23,SKLS,≤ 0.2
24,CYAV,≤ 0.2
25,RIEC,≤ 0.2

row,Variant,one-hybrid fitness for binding NBS DNA
1,GTHW,≤ 0.2
2,QHTY,≤ 0.2
3,QHTM,≤ 0.2
4,QHTT,0.412
5,KWAC,≤ 0.2
6,TYFR,≤ 0.2
7,RREI,≤ 0.2
8,RRVI,≤ 0.2
9,RRRI,0.451
10,RCKI,≤ 0.2
11,RRKI,0.607
12,RRYI,≤ 0.2
13,VLSD,≤ 0.2
14,DRYG,≤ 0.2
15,SACR,≤ 0.2
16,CRNI,≤ 0.2
17,ARTS,≤ 0.2
18,KRAH,≤ 0.2
19,DRFT,≤ 0.2
20,NRFT,≤ 0.2
21,KRAT,0.572
22,KRFT,0.565
23,KCAT,≤ 0.2
24,ERLC,≤ 0.2
25,DGPR,≤ 0.2

row,Variant,one-hybrid fitness for binding NBS DNA
1,QMRT,0.79
2,QMWT,0.36
3,QMYT,0.436
4,QMHT,0.497
5,QMHQ,≤ 0.2
6,QMCT,0.339
7,QTLK,≤ 0.2
8,QTLT,0.527
9,QMET,0.295
10,DMRT,≤ 0.2
11,QMHG,≤ 0.2
12,KGMW,≤ 0.2
13,IVAT,≤ 0.2
14,PGEM,≤ 0.2
15,MPVM,≤ 0.2
16,GHRC,≤ 0.2
17,NPHC,≤ 0.2
18,QSLT,0.327
19,QMAF,≤ 0.2
20,QMNT,0.52
21,QPLT,≤ 0.2
22,QMDT,0.345
23,QMST,0.457
24,QMND,≤ 0.2
25,QMSF,≤ 0.2

row,Variant,one-hybrid fitness for binding NBS DNA
1,QMAG,≤ 0.2
2,QMAT,0.505
3,QMSG,≤ 0.2
4,QCLT,0.487
5,CHMT,≤ 0.2
6,EHDV,≤ 0.2
7,SSEQ,≤ 0.2
8,GTKR,0.255
9,RILE,≤ 0.2
10,RWLC,≤ 0.2
11,ADHS,≤ 0.2
12,SITC,≤ 0.2
13,TCAG,≤ 0.2
14,QMLN,≤ 0.2
15,QMLT,0.395
16,QMQT,0.392
17,QMGL,≤ 0.2
18,QMGT,0.447
19,QMPT,0.312
20,QMQF,≤ 0.2
21,QMIN,≤ 0.2
22,QMQY,0.223
23,QMLP,≤ 0.2
24,QMIT,0.402
25,QMGM,≤ 0.2

row,Variant,one-hybrid fitness for binding NBS DNA
1,HGKF,≤ 0.2
2,ARGT,≤ 0.2
3,PESN,≤ 0.2
4,MRTC,≤ 0.2
5,LKVF,≤ 0.2
6,YDRK,≤ 0.2
7,EANW,≤ 0.2
8,QTSN,0.221
9,QTSS,0.522
10,QSSS,0.353
11,QMSS,0.376
12,QHSH,≤ 0.2
13,QPSS,≤ 0.2
14,QHSS,0.37
15,QCSS,0.449
16,QMSH,≤ 0.2
17,QHSP,≤ 0.2
18,QTSP,≤ 0.2
19,QMSP,≤ 0.2
20,NGMI,≤ 0.2
